PubChem BioAssay (Tox21)
Several values for one entry are separate records, joined by “and”; a condition that tells them apart may be missing. Equal values may be shown once. Inconclusive results are not listed. Entries that show only a call come without a potency. The source holds several records for some structures; these can differ, active in one and inactive in another. Activity calls are given as the source filed them. Calls follow the shape of the dose curve; as a rule, active = well fitted cell-killing curve with a large enough effect in the repeat runs; inconclusive = weak or mixed curves, or effect the other way; inactive = flat fitted curve, though single readings scatter.

Experiment: qHTS assay to identify small molecule antagonists of the androgen receptor (AR) signaling pathway using the MDA cell line in the presence of 0.5 nM R1881 - cell viability counter screen (AID 1259242); also: nearly all actives have a fitted effect of over 45% in size
Conditions: MDA-kb2 viability, CellTiter-Fluor protease fluorescence, 16 h; series mostly up to 92.4 µM
Description: U.S. Tox21 Program National Center for Advancing Translational Sciences [NCATS] NIH Chemical Genomics Center [NCGC] U.S. Environmental Protection Agency [EPA] National Institutes of Environmental Health Sciences [NIEHS] National Toxicology Program [NTP] U.S. Food and Drug Administration [FDA] Tox21 Assay Overview: Androgen receptor (AR) is an important member of the nuclear receptor family. Its signaling plays a critical role in AR-dependent prostate cancer and other androgen related diseases. Considerable attention has been given in the past decades to develop methods to study and screen for the environmental chemicals that have the potential to interfere with metabolic homeostasis, reproduction, developmental and behavioral functions. Therefore AR binding assay for screening androgen antagonists can be used to identify potential endocrine disruptors. MDA-kb2 cells (from ATCC, deposited by Wilson et al.) were used to screen for AR inhibitors against Tox21 compound libraries. These cells are human breast carcinoma cells that were stably transfected with a luciferase reporter gene under control of the MMTV promoter that contains response elements for both androgen receptor (AR) and glucocorticoid receptor (GR). The current screening for identification of AR inhibitors against Tox21 libraries used lower concentration of (0.5 nM) R1881 as a stimulator. The cytotoxicity of the Tox21 compound libraries against MDA-kb2 cell line was tested by measuring live-cell protease activity using CellTiter-Fluor assay in the same wells.
Tox21 Assay Protocol Summary: MDA-kb2 cells (cells cultured without CO2) were dispensed at 3,000 cells/well in 4 uL of culture medium into white wall/solid-bottom 1536-well plates (Corning Life Sciences, Corning, NY) using a Multidrop Combi (ThermoFisher Scientific, Waltham, MA) dispenser. After the assay plates were incubated at a 37C and 0% CO2 for 5 hr, 23 nL of compounds dissolved in DMSO, positive controls or DMSO only was transferred to the assay plate by a Pintool station (Kalypsys, San Diego, CA). The transfer of compounds was followed by the addition of 1 uL of 0.5 nM (final concentration) agonist (R1881)/culture medium using a Flying Reagent Dispenser (FRD, Aurora Discovery, San Diego, CA). The plates were incubated at 37C and 0% CO2 for 16 hr. For cytotoxicity assay, 1 uL of CellTiter-Fluor reagent (Promega Corporation, Madison, WI) was added to each well using the FRD and after 30 min incubation at 37C and 0% CO2, The fluorescence intensity was measured using ViewLux plate reader (PerkinElmer, Shelton, CT).
Potency is read from the fitted curve at half-maximal effect.

Structure (SMILES)	Potency
CCC/C=N/O	inactive
CCCCCCCC[N+](C)(CCCCCCCC)CCCCCCCC	17.2 µM (active) and 3.44 µM (active) and 15.4 µM (active)
OC(c1ccc(Cl)cc1)(c1cncnc1)c1ccccc1Cl (stereo not given)	27.8 µM (active) and inactive
O=C1C(Cl)=C(Cl)C(=O)c2ccccc21	43.4 µM (active)
O=C1Nc2ccc(Cl)cc2C(c2ccccc2)=NC1O (stereo not given)	inactive
O=P(OCCCl)(OCCCl)OCCCl	inactive
N#CCCCCC#N	inactive
Clc1ccc(C(Cl)(Cl)Cl)cc1	inactive
S=c1[nH]c2ccccc2[nH]1	inactive
CCCCOCCOC(C)=O	inactive
Clc1cccc(Cl)c1	inactive
CNC(=O)Oc1cccc2c1OC(C)(C)C2	inactive
Oc1ccc(Cl)cc1Cc1ccccc1	inactive
CCOS(=O)(=O)OCC	inactive
CC(C)=CC1C(C(=O)OCc2cccc(Oc3ccccc3)c2)C1(C)C (stereo not given)	inactive
O=[N+]([O-])/N=C1\NCCN1Cc1ccc(Cl)nc1	inactive
Clc1ccccc1-c1nnc(-c2ccccc2Cl)nn1	inactive
O=C(O)CF	inactive
CCOP(=S)(OCC)SCSC(C)(C)C	inactive
C[C@]12CC[C@H]3[C@@H](CCC4=CC(=O)CC[C@@H]43)[C@@H]1CC[C@@H]2O	inactive

Structure (SMILES)	Potency
COC(=O)Nc1nc2ccccc2[nH]1	inactive
CCCCCCCCCC(CC)c1ccc(S(=O)(=O)O)cc1 (stereo not given)	inactive
C=CC(=O)OCC(CC)(COC(=O)C=C)COC(=O)C=C	31.5 µM (active)
N#Cc1cccnc1	inactive
CC(O)CN(CC(C)O)CC(C)O (stereo not given)	inactive
Cc1cc(Cl)ccc1N=CN(C)C	inactive
CCCCC(C#N)(Cn1cncn1)c1ccc(Cl)cc1 (stereo not given)	inactive
CNC(=O)CSP(=S)(OC)OC	inactive
OCCOCCO	inactive
CC1(C)C(C(=O)OC(C#N)c2cccc(Oc3ccccc3)c2)C1(C)C (stereo not given)	inactive
CCOP(=O)(O)OCC (tested in a mixture with another compound)	inactive and 54 µM (active)
NC(=O)CN1CCCC1=O	inactive
CN(C)c1nc(=O)n(C2CCCCC2)c(=O)n1C	inactive
CCCCCCCCCCCCCl	inactive
CCC(=O)Nc1ccc(Cl)c(Cl)c1	inactive
CCC[CH2][Sn]([Cl])([Cl])[CH2]CCC	874 nM (active) and 611 nM (active)
CNC(=S)S	inactive
CCCCSP(=O)(SCCCC)SCCCC	inactive
CCC1(c2ccc(N)cc2)CCC(=O)NC1=O (stereo not given)	inactive
COP(=S)(OC)Oc1ccc(S(=O)(=O)N(C)C)cc1	inactive
